From PubChem BioAssay AID720509 (The Scripps Research Institute Molecular Screening Center, 2013)
Among all 370,000 compounds or so, about 760 (0.21%) were called active.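 How the source made its calls: active means inhibition above a per-campaign cutoff: mean of compounds within control limits plus 3 SD (cut at about 15% in these data); inactive means the rest.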 Many of the other results were omitted from the sample, so actives are more common in it than they were.

target: Fibrinogen beta chain (Homo sapiens) (UniProt P02675); assay: inhibitors of Tn6 peptide binding to fibrin DD(E), primary screen, biochemical, fluorescence polarization, human fibrin, Tn6 probe (AID 720509); conditions: Fibrin DD(E) TRITC-Tn6 fluorescence polarization displacement; at 8.3 µM; hits give high values;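 further: 0% = median of all compound wells on the plate and 100% = blocking peptide control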
Sequence (P02675 whole entry, looked up): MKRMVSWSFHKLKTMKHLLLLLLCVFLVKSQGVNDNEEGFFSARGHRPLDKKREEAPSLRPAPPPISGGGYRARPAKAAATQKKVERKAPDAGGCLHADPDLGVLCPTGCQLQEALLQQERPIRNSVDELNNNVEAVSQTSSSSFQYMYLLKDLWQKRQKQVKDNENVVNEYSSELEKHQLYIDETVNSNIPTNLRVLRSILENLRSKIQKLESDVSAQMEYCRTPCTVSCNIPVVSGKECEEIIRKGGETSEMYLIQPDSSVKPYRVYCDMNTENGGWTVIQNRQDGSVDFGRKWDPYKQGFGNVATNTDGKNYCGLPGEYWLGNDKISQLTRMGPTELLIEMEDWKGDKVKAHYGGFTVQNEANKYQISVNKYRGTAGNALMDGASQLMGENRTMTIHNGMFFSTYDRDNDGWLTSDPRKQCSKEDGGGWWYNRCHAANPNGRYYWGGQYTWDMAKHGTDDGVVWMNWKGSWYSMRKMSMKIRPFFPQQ

inhibition, active:
COc1ccc(N2C(=O)NC(NS(=O)(=O)c3ccc(Cl)cc3)(C(F)(F)F)C2=O)cc1 (stereo not given) 16.5%
O=C(Nc1cccc(-c2nc3ccccc3[nH]2)c1)c1ccc(C(=O)Nc2cccc(-c3nc4ccccc4[nH]3)c2)cc1 19.9%
Cc1cc2ccccc2n1CCNC(=O)COc1ccc2ccccc2c1 52.5%
COc1cc(NC(=O)c2ccc(CNc3c(N4CCCC4)c(=O)c3=O)cc2)cc(OC)c1OC 17.7%
COc1ccc(Nc2nc(-c3ccccc3)cs2)cc1 16.7%
CCOC(=O)N1CCN(Cc2nc(N)nc(Nc3ccc(C)cc3)n2)CC1 17%

inhibition, inactive:
COc1ccc(Cc2nc3ccc(C(=O)N4CCC(N(C)C)C4)cc3o2)cc1 (stereo not given) 2.22%
Cc1ccccc1N(C(=O)Cc1cccs1)C(C(=O)NC1CCCCC1)c1cn(C)nc1C (stereo not given) -5.36%
CCOC(=O)C(C)Oc1cccc2c(=O)n(CC(=O)N3CCc4ccccc43)ccc12 (stereo not given) -1.79%
CCN(CC)C(=O)CC[C@@H]1CC[C@]2(CCCN(S(=O)(=O)C3CCCCC3)C2)O1 -5.4%
COc1ccc(S(=O)(=O)N(CCCN2CCCC2=O)Cc2cc3c(C)ccc(C)c3[nH]c2=O)cc1 -7.91%
CCOC(=O)N1CCN(S(=O)(=O)c2ccc(-n3cnnn3)cc2)CC1 7.12%
O=S(=O)(NCC1CN(S(=O)(=O)c2ccc3c(c2)OCCO3)C1)c1c(F)cccc1F 0.97%
Cc1sc2ncn(CC(=O)NCCCC(=O)N(C)Cc3ccccc3)c(=O)c2c1C 6.86%
CCCCNC(=O)Nc1c(C)cc(SC#N)cc1C -1.9%
Cc1ccc(NC(=O)C(C)Sc2nnc(C3CC3)n2C2CC2)cc1S(=O)(=O)N1CCOCC1 (stereo not given) -3.46%
O=C(CN1C(=O)CSC1=O)N1CCCC(Nc2ccc(F)cc2)C1 (stereo not given) -6.4%
COc1ccc(NC(=O)C2=NNC(=O)CC2)cc1S(=O)(=O)N1CCCCC1 3.03%
O=C(CSc1n[nH]c(-c2cccnc2)n1)Nc1ccnc2ccccc12 -0.07%
Cc1ccc(CNC(=O)COc2ccc3c(c2)CCC3)cc1 -1.34%
O=C(Nc1ccc(N2CCOCC2)cc1)c1cccc2c(-c3ccc(F)c(F)c3)coc12 -1.54%
Cc1cc(=O)[nH]c(SCC(=O)Nc2ccc(F)cc2F)n1 -5.08%
Nc1nc(SCC(=O)NNc2c(Cl)cc(Cl)cc2Cl)n[nH]1 8.94%
CN1CCN(C(=O)c2ccc(-c3cc4nc(NCc5cccnc5)n(C)c(=O)c4s3)cc2)CC1 -11.9%
S=c1[nH]cc(-c2ccc(Cl)cc2)n1-c1ccccc1 1.55%
COC(=O)C1=C(C)N(c2ccc(C)cc2)/C(=C/c2ccc(O)cc2)C1=O 1.49%
Cc1cc2cc(CNC(=O)c3cccs3)ccc2[nH]1 -2.34%
C[C@H]([C@@H](O)[C@@H](O)[C@@H](C)C(C)(C)C)[C@H]1CC[C@H]2C3CC[C@H]4C[C@H](OS(=O)(=O)O)[C@@H](OS(=O)(=O)O)C[C@]4(C)[C@H]3CC[C@]12C (stereo not given in full) 3.35%
Cc1ccc2c(c1)N(CC(=O)NCCCN1CCCCC1)C(=O)c1cccnc1O2 -7.1%
Cc1cc(=O)oc(C)c1C(=O)NCCN(C)Cc1ccccc1 -1.95%
COCCN(Cc1nc(-c2ccc(C(F)(F)F)cc2)no1)C(C)C -5.72%
COC(=O)c1cc(NC(=O)c2cc(C(C)(C)C)nn2Cc2cccc(C)c2)ccc1N1CCOCC1 4.88%
CC(C)(C)OC(=O)C[C@@H]1C/C=C\C[C@@H](CC(=O)N[C@@H](CO)Cc2ccccc2)C(=O)N2CCC[C@H]2COC1=O -2.9%
CCC1CCCCN1S(=O)(=O)Cc1ccccc1Cl (stereo not given) -7.39%
COc1cccc(NC(=O)Cn2c3ccc(F)cc3c3nc4n(c(=O)c32)CCS4)c1 -7.55%
CCn1nnc2cc(C(=O)Nc3ccc(C(=O)OC(C)C)cc3)ccc21 -3.39%
O=C(NCc1nnc(SCC(=O)N2CCCCCC2)o1)c1ccc(F)cc1 4%
COc1ccc(C(=O)OCc2cc(=O)n3ccsc3n2)cc1F -0.34%
O=C(c1ccc2c(c1)N(Cc1ccc(F)cc1)C(=O)CS2)N1CCOCC1 -0.8%
Oc1c(Cl)cc(Cl)c(Cl)c1Cc1c(O)c(Cl)cc(Cl)c1Cl -7.14%
O=C(NCCCNc1ccc([N+](=O)[O-])cc1Cl)c1ccccc1F 0.76%
CSc1ccccc1NC(=O)c1cnc2sc(C)cn2c1=O 7.27%
CN1CCN(S(=O)(=O)c2ccc(Nc3ccc(F)cc3)nc2)CC1 -3.71%
COc1cccc(NC(=O)C2(C)CCN2Cc2ccccc2Cl)c1 (stereo not given) 0.5%
CN(C)c1cccc(NC(=O)c2ccc(-c3ccc(F)c(F)c3)c3ccoc23)c1 -0.65%
Cc1c(C(=O)N(C)CCc2cnn(C)c2)oc2c(F)cccc12 3.62%
NS(=O)(=O)c1ccc(NC(=O)/C=C/c2ccccc2Cl)cc1 -10.6%
COC(=O)c1cc(=O)n(-c2c(Cl)cc(C(F)(F)F)cc2Cl)[nH]1 0.92%
C=C(C)CSc1nnc(-c2ccc(C)cc2)n1N 2.43%
CC(C)Oc1cc(F)ccc1-c1cc(C(=O)Nc2cccc(Cl)c2)[nH]n1 -6.05%
COc1ccccc1C(=O)COC(=O)CSCC(=O)Nc1cc(C)on1 0.48%
COc1ccc(NS(=O)(=O)c2cc3c(cc2C)N(C(C)=O)CCO3)cc1 -0.74%
Cc1cc(NS(=O)(=O)c2ccc(NC(=O)CSc3nnc(-c4ccc(C(C)(C)C)cc4)n3Cc3ccco3)cc2)nc(C)n1 6.53%
Cc1cccc(N(C(=O)c2csnn2)C(C(=O)NCc2ccccc2)c2ccncc2)c1 (stereo not given) 1%
Cc1cccc(C)c1N1CCN(S(=O)(=O)N2CCOCC2)CC1 -1.95%
